# Laboratory results taken from PubChem BioAssay (NCATS).
# Values joined by “and” are separate entries in the source; they are usually repeats but may differ in a detail not shown here. Identical values can stand only once. Inconclusive results are not listed. Active and inactive are the calls of the source. Unless noted, the call rests on the fitted dose curve; in most records, active means well fitted curve in either direction with a large enough effect (not every such curve was filed as active); inconclusive means small, poorly fitted or top-dose-only effect, or another doubt; inactive means flat fitted curve, though single readings scatter.
# How the values were obtained:
# [1] = AP1 Signaling Pathway (AID 357); conditions: ME-180 AP-1-bla reporter, EGF-induced, beta-lactamase ratio, 5 h; at 7.69 µM (top of the series) unless noted;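 further: ME-180 reporter cells stimulated with EGF at its EC50 level; on the % scale 0 is the no-effect control and ±100 the full control effect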
# In short: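 Modulation of EGF-driven AP-1 transcription was assessed with a beta-lactamase reporter in ME-180 cells. Compound and EC50 EGF were co-incubated 5 hours at 37 °C before 2.5-hour CCF4 loading at room temperature and dual-emission reading.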
# [2] = target: Cytochrome P450 1A2 (Homo sapiens) (UniProt P05177); assay: p450-cyp1a2 (AID 410; calls by dose curve; further: potency means the concentration at half of the fitted maximal effect;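 on activity change, negative = inhibition: -100% = full effect of reference inhibitor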)
# Cytochrome P450 1A2 (Homo sapiens), sequence (P05177 whole entry, looked up): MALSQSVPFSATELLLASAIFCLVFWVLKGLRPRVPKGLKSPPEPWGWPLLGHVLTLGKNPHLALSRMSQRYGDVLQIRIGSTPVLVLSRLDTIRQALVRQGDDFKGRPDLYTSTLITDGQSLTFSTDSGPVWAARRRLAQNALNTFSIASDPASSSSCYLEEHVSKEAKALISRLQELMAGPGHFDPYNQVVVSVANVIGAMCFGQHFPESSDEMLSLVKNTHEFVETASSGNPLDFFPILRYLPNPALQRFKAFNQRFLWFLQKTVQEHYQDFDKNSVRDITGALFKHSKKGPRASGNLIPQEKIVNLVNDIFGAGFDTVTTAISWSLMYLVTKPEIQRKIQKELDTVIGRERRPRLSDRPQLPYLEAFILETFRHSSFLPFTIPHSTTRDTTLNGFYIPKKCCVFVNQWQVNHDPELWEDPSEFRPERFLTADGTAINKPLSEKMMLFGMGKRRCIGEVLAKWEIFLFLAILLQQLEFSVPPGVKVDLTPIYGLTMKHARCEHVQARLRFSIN
# In short: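 Human CYP1A2 (20nM) demethylated Luciferin-ME at its Km (100uM) in 100mM KPO4. After 10 min compound preincubation, NADPH regeneration ran the reaction 60 min at room temperature. Luciferin was read by luminescence, normalized to 57 uM furafylline.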
# [3] = NFAT Signaling Pathway (AID 444); conditions: Jurkat NFAT-bla M1, carbachol, beta-lactamase ratio, 5 h; at 7.69 µM (top of the series) unless noted;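 further: carbachol stimulus at about its EC50 of 1 µM final; on the % scale 0 is the no-effect control and ±100 the full control effect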
# In short: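 Read-out: CCF4 FRET ratio (460 nm/530 nm) after 1 h RT dye loading, used for %activity and AC50 from titration series. Cells: Jurkat NFAT-β-lactamase/M1 line, treated with compound plus 1 uM carbachol for 5 h, 37 °C.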
# [4] = Stat Signaling Pathway (AID 446); conditions: ME-180 SIE beta-lactamase reporter, IL-6 stimulated, 5 h; at 7.69 µM (top of the series) unless noted;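 further: ME-180 cervical cancer cells given 40 pM IL-6 alongside compound; SIE-controlled beta-lactamase reporter measured as 460/530 nm FRET emission ratio; on the % scale 0 is the no-effect control and ±100 the full control effect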
# In short: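 IL-6/STAT signaling read in ME-180 cells via an SIE beta-lactamase reporter. Stimulus was 40 pM IL-6 (its AC50) for 5 hrs, so both activation and inhibition register.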
# [5] = target: Glucocorticoid receptor (Homo sapiens) (UniProt P04150); assay: GR-GFP Redistribution (AID 450;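 active means compounds whose dose series gives a full or clear partial fitted curve of increased nuclear translocation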; further: potency means the concentration at half of the fitted maximal effect); conditions: U2OS GR-GFP nuclear translocation, laser cytometry, 2 h
# Glucocorticoid receptor (Homo sapiens), sequence (P04150 whole entry, looked up, the tested form may be a part): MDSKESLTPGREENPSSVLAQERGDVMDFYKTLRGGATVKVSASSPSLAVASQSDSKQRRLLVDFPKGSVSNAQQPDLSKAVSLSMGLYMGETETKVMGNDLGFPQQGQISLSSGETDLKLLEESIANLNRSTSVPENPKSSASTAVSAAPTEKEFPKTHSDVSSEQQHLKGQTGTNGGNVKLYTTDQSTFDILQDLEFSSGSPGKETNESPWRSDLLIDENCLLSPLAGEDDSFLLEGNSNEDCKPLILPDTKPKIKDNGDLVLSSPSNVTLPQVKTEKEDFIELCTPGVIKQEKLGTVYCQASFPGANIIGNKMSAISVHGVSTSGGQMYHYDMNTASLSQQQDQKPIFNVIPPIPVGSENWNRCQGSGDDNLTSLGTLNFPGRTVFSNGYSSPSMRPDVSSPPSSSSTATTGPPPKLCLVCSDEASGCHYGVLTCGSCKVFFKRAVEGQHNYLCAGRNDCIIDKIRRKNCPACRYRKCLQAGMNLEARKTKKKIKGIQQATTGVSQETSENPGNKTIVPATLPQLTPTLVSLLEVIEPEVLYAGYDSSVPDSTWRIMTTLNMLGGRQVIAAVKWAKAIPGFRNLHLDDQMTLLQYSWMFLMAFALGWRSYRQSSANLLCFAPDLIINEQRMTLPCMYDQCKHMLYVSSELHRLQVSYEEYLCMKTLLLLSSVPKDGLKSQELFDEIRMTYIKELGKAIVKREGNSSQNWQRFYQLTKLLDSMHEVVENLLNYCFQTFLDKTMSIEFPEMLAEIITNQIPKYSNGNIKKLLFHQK
# [6] = target: Glucocorticoid receptor (Homo sapiens) (UniProt P04150); assay: GR-EFC Redistribution (AID 451; calls by dose curve; further: potency means the concentration at half of the fitted maximal effect); conditions: CHO-K1 GR-EFC translocation, beta-gal luminescence, 2 h
# In short: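 Translocation of GR-ED fusion to nuclear EA restores b-gal, read by luminescence after 1 h room-temperature detection. Engineered CHO-K1 biosensor cells, 1,000/well, exposed 2 h at 37 C to titrations up to 46 uM final.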
# [7] = target: Mitogen-activated protein kinase 10 (Mus musculus) (UniProt Q61831); assay: JNK3 AlphaScreen Assay (AID 530);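 further: kinase came from lysate of stimulated human HepG2 cells; signal reports phosphorylation of biotinylated GST-cJun 1-79 at Ser73 with 10 µM ATP; on the % scale 0 is the no-effect control and ±100 the full control effect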
# In short: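 Room-temperature AlphaScreen kinase assay; pre-activated HepG2 lysate as JNK3 source, biotin-GST-cJun(1-79) substrate, 10 uM ATP, compound 15 min preincubation.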
# [8] = target: 3',5'-cyclic-AMP phosphodiesterase 4B (Homo sapiens) (UniProt Q07343); assay: qHTS Assay for Inhibitors of PDE-IV (AID 607; active means well fitted activation curve with a large enough effect in the main read-out, with a control signal flat, not every such curve was filed as active; further: % of control where 0% means no effect)
# 3',5'-cyclic-AMP phosphodiesterase 4B (Homo sapiens), sequence (Q07343 whole entry, looked up): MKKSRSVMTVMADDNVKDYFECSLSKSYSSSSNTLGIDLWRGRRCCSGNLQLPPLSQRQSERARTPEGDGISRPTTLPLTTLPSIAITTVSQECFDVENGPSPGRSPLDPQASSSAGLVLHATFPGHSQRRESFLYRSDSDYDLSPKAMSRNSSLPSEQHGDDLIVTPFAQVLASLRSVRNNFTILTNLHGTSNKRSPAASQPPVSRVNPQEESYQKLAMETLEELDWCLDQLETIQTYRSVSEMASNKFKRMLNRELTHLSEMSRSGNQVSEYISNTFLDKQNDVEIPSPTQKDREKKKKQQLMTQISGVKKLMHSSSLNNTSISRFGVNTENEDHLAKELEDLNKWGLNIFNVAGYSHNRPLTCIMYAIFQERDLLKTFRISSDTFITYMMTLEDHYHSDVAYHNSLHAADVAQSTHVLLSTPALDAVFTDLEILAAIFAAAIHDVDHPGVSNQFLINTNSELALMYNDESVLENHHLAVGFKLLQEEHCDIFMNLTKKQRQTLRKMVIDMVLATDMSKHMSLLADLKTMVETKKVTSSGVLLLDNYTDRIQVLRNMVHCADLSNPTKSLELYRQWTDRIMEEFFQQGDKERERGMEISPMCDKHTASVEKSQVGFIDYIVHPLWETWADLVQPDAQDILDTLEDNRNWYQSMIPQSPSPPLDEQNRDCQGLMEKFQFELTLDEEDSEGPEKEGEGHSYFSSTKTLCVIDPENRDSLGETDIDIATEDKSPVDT
# In short: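 Live HEK293 cells with a modified cyclic nucleotide-gated (CNG) channel report intracellular cAMP via membrane-potential dye fluorescence (ex 535/em 590 nm). Endogenous PDE-IV was targeted. Compounds were tested at up to 22.9 uM final; RO 20-1724 100 uM served as control.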
# [9] = qHTS Assay for Identification of Small Molecule Agonists for Hypoxia Response Element Signaling Pathway (AID 914; active means well fitted activation curve with a large enough effect in the signal ratio, with a control signal flat, not every such curve was filed as active; the % refers to the signal ratio; further: potency means the concentration at half of the fitted maximal effect; on activation: % of control where 0% means no effect); conditions: ME-180 (cervical carcinoma) HRE-bla reporter, beta-lactamase ratio, CoCl2, 17 h; activation: stronger effect = higher value
# In short: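 Cells were plated overnight, pin-dosed with compound in a titration series, co-stimulated with EC50 CoCl2 and incubated 17 hours at 37 degrees Celsius. CCF4 substrate was then loaded, and AC50 values came from the 460nm/530nm ratio.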
# [10] = qHTS Assay for Lipid Storage Modulators (AID 1519; calls by dose curve); conditions: Drosophila S3 cells, BODIPY lipid droplet/cell ratio, laser cytometry, cells loaded with oleic acid
# In short: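 Cells seeded at 5,000 per well were treated with compounds over a concentration series and loaded with oleic acid (400 uM, as added). Lipid droplet fluorescence (488 nm excitation, 500-530 nm channel) was read by laser-scanning cytometry and normalized to 20 uM Triacsin C.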
# [11] = target: ATP-dependent 6-phosphofructokinase (Trypanosoma brucei brucei) (UniProt O15648); assay: qHTS Assay to Find Inhibitors of T. brucei phosphofructokinase: hit validation (AID 492961; active means well fitted curve in the direction sought with a large enough effect; an effect the other way counts as inactive or inconclusive)
# ATP-dependent 6-phosphofructokinase (Trypanosoma brucei brucei), sequence (O15648 whole entry, looked up): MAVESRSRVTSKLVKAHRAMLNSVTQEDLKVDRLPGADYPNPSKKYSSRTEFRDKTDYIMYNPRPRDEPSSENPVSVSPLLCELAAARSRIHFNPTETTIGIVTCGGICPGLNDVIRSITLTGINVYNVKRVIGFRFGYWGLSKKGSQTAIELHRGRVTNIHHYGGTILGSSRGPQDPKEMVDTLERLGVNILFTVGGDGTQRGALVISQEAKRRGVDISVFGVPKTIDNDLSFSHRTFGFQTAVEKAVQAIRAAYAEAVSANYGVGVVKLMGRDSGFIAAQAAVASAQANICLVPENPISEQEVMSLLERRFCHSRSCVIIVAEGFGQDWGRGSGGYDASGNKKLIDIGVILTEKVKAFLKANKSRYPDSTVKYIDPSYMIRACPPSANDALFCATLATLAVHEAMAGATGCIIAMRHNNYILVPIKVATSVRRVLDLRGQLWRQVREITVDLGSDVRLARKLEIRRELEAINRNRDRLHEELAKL
# In short: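 ADP-Glo luminescence read-out of ADP formed by 1.25 nM PFK from 0.1 mM ATP and 0.5 mM F6P (TEA pH 8.0, 45 min, RT). Compounds titrated; activity normalized to no-enzyme and full-enzyme controls.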
# [12] = target: Ubiquitin carboxyl-terminal hydrolase 1 (Homo sapiens) (UniProt O94782); assay: Inhibitors of USP1/UAF1: Pilot qHTS (AID 504865; active means well fitted curve in the direction sought with a large enough effect; an effect the other way counts as inactive or inconclusive;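 further: rhodamine fluorescence freed from ubiquitin-rhodamine substrate followed over time; top concentration of the series differs between compounds; on the % scale 0 is the no-effect control and ±100 the full control effect; nearly all actives have a fitted effect of over 35% in size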)
# Ubiquitin carboxyl-terminal hydrolase 1 (Homo sapiens), sequence (O94782 whole entry, looked up): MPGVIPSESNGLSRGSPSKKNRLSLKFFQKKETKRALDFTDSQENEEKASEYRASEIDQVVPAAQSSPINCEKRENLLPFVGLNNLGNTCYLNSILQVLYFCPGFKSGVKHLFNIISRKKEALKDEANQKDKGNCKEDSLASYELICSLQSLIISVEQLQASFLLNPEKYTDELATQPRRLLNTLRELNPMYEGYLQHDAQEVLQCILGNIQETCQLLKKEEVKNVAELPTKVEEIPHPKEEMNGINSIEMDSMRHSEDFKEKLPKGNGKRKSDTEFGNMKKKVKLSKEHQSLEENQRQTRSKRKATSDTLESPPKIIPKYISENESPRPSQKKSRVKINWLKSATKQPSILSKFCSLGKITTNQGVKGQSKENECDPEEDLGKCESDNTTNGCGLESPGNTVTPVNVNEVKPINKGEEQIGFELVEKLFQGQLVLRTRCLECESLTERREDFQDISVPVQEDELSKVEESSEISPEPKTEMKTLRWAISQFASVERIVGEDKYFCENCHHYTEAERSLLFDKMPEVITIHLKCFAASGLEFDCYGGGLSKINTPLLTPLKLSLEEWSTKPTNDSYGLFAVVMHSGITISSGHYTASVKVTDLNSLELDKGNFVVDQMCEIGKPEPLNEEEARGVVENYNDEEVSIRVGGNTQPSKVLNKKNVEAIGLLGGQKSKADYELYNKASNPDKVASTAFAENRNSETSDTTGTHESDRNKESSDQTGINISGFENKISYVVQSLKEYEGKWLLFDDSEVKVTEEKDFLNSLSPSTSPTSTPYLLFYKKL
# In short: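 USP1/UAF1 complex (1nM) preincubated with compound 15 min at room temperature, then Ub-Rho substrate (150nM final) added. Fluorescence read kinetically at 480/540 nm, 6 reads every 60 seconds. Buffer: 50mM HEPES pH 7.8, 0.5mM EDTA, 0.1 mg/ml BSA, 1mM TCEP, 0.01% Tween-20.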
# [13] = qHTS profiling for inhibitors of Plasmodium falciparum proliferation (AID 504749; active means well fitted curve in the direction sought with a large enough effect; an effect the other way counts as inactive or inconclusive;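 further: 0% = DMSO vehicle and full inhibition = artemisinin control; nearly all actives have a fitted effect of over 60% in size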); conditions: P. falciparum in erythrocytes, SYBR Green DNA, 72 h, at 12.8 µM (top of the series)
# In short: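 Three-day growth assay of blood-stage parasites in erythrocytes (0.3% parasitemia, 2.5% hematocrit) at 37 C, 5% CO2, quantified by SYBR Green DNA staining after overnight detergent lysis.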
# [14] = target: Lysosomal acid glucosylceramidase (Homo sapiens) (UniProt P04062); assay: Glucocerebrosidase-p2 (AID 348; in the data active means potency below about 10 µM; further: potency means the concentration at half of the fitted maximal effect); conditions: purified GBA, blue fluorogenic substrate, 40 min
# Lysosomal acid glucosylceramidase (Homo sapiens), sequence (P04062 whole entry, looked up): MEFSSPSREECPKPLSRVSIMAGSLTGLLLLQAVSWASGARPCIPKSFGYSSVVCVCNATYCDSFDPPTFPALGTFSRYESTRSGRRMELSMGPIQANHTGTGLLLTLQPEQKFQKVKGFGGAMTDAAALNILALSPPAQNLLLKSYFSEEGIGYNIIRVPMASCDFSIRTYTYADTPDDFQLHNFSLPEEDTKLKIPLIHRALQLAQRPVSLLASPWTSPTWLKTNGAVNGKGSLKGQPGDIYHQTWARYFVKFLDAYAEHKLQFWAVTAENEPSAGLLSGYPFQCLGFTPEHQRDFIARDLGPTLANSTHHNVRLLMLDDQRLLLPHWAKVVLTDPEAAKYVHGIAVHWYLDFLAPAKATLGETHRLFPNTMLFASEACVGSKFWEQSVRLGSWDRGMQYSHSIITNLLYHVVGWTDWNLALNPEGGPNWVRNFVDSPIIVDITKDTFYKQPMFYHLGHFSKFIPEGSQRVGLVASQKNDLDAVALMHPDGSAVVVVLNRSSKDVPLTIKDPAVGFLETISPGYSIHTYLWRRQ
# In short: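 Compounds titrated from 0.6 nM upwards against 0.2 nM enzyme in pH 5.9 citric acid/KH2PO4, taurocholate, tween-20; blue fluorogenic substrate 80 uM, 40 min room temperature, stopped and read Ex 365/Em 440 for AC50.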
# [15] = target: Cytochrome P450 3A4 (Homo sapiens) (UniProt P08684); assay: qHTS Assay for Activators of Cytochrome P450 3A4 (AID 885; active means well fitted curve in the direction sought with a large enough effect; an effect the other way counts as inactive or inconclusive; further: nearly all actives have a fitted effect of over 65% in size)
# Cytochrome P450 3A4 (Homo sapiens), sequence (P08684 whole entry, looked up): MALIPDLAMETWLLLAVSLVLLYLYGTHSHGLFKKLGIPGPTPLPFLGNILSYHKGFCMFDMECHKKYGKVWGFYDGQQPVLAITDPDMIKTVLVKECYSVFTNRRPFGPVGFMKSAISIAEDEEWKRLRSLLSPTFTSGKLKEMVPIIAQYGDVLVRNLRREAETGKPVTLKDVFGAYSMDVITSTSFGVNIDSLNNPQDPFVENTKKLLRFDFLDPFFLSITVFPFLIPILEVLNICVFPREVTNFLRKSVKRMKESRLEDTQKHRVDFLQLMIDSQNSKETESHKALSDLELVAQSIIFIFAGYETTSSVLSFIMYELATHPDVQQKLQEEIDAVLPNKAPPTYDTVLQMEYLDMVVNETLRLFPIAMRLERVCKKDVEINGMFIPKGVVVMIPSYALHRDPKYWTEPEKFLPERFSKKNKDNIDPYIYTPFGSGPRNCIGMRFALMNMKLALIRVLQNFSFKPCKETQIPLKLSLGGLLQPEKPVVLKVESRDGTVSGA
# In short: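 Quantitative HTS format: compounds preincubated with 20nM human CYP3A4 and Luciferin-PPXE substrate at KM, reaction started by NADPH regeneration, stopped after 60 min, luciferase luminescence read 20 min later.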
# [16] = target: Cytochrome P450 3A4 (Homo sapiens) (UniProt P08684); assay: qHTS Assay for Inhibitors and Substrates of Cytochrome P450 3A4 (AID 884; active means well fitted curve in the direction sought with a large enough effect; an effect the other way counts as inactive or inconclusive; further: nearly all actives have a fitted effect of over 50% in size; further: potency means the concentration at half of the fitted maximal effect)
# In short: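 20 nM human CYP3A4 with 25 uM Luciferin-PPXE (at KM) in 200 mM KPO4, preincubated 10 min with compound; NADPH regeneration started a 60 min RT reaction. Luciferin detected by luminescence, normalized to 57 uM ketoconazole as full inhibition.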
# [17] = Confirmation and Secondary Assay for Modulators of Hemoglobin Beta Chain Splicing at IVS2 654 locus (AID 910; active means well fitted curve in the direction sought with a large enough effect; an effect the other way counts as inactive or inconclusive;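 further: HeLa cells stably carrying EGFP split by mutant beta-globin IVS2-654 intron; per-well total GFP intensity by laser scanning cytometry after 2-day treatment; % of control where 0% means no effect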)
# In short: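 Readout: per-well total peak green fluorescence (488 nm ex, 500–520 nm em) from objects 5–250 µm, reflecting correct splicing of an EGFP-654 reporter. Compounds were applied for 2 days at 37 °C to overnight-plated HeLa EGFP-654 cells; controls were DMSO and 500 nM IVS2-654 PNA.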
# [18] = Confirmation and Secondary Assay for Modulators of Hemoglobin Beta Chain Splicing at IVS2 705 locus (AID 930; active means well fitted curve in the direction sought with a large enough effect; an effect the other way counts as inactive or inconclusive;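 further: HeLa cells stably expressing the EGFP-705 splicing reporter; GFP fluorescence per well restored by corrected splicing of the IVS2-705 intron in EGFP; % of control where 0% means no effect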)
# In short: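 Splice-correction reporter: EGFP cDNA split by beta-globin intron 2 bearing the 705 mutation, stably in HeLa. Compound incubation 2 days, 37C; fluorescent objects 5-250 µm summed per well.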
# [19] = measured here: cell count channel max response
# [20] = measured here: lipid channel max response
structure (smiles),measurement,setting,value
C[C@@H]1CCC[C@H](C)N1NC(=O)c1ccc(Cl)c(S(N)(=O)=O)c1,"activity change, negative = inhibition",[1],2.6% [at 17.2 µM] (inactive) and 10.6% [at 17.2 µM] (inactive)
same,Potency,[2],inactive
same,"activity change, negative = inhibition",[3],2.78% [at 17.2 µM] (inactive) and -21.9% [at 17.2 µM] (inactive)
same,"activity, negative = inhibition",[4],9.09% [at 17.2 µM] (inactive) and 21.6% [at 17.2 µM] (inactive)
same,Potency,[5],> 20.6 µM (inactive)
same,Potency,[6],> 20.6 µM (inactive)
same,Potency,[7],inactive
same,Potency,[8],inactive
same,activation,[9],-10.1% (inactive) and -0.309% (inactive)
same,"activity change, negative = inhibition",[10]; at 25.7 µM (top of the series),1.49% (inactive)
same,max response,[10]; [19],17.3%
same,max response,[10]; [20],17%
same,outcome,[11],inactive
same,Potency,[12],inactive
same,"activity, negative = inhibition",[13]; parasite line A,12.8% (inactive)
same,"activity, negative = inhibition",[13]; parasite line B,12% (inactive)
COc1cccc(Cn2c(=O)cnc3cnc(N4CCN(C)CC4)nc32)c1,Potency,[14],> 11.4 µM (inactive)
same,"activity change, negative = inhibition",[1],-3.06% (inactive)
same,"activity change, negative = inhibition",[3],-19.9% (inactive)
same,"activity, negative = inhibition",[4],-11.2% (inactive)
same,Potency,[5],> 9.22 µM (inactive)
same,Potency,[6],> 46 µM (inactive)
same,Potency,[7],inactive
same,Potency,[8],inactive
same,Potency,[15],inactive
same,"activity change, negative = inhibition",[10]; at 57.5 µM (top of the series),5.18% (inactive)
same,max response,[10]; [19],20.4%
same,max response,[10]; [20],22.6%
same,Potency,[12],inactive
Cc1cnc(CNc2ncnc3ccc(-c4ccccc4C(F)(F)F)cc23)cn1,Potency,[14],> 11.4 µM (inactive)
same,"activity change, negative = inhibition",[1],15.7% (inactive)
same,Potency,[2],12.6 µM (active)
same,"activity change, negative = inhibition",[3],-22.4% (inactive)
same,"activity, negative = inhibition",[4],-29.2% (inactive)
same,Potency,[5],> 46 µM (inactive)
same,Potency,[6],> 46 µM (inactive)
same,Potency,[7],inactive
same,Potency,[8],inactive
same,Potency,[16],2 µM (active)
same,Potency,[15],inactive
same,"activity change, negative = inhibition",[10]; at 57.5 µM (top of the series),0.934% (inactive)
same,max response,[10]; [19],8.56%
same,max response,[10]; [20],7.96%
same,Potency,[12],inactive
C=C(NC(=O)C(=C)NC(=O)c1csc(C2=NC3c4csc(n4)C4NC(=O)c5csc(n5)C(C(C)(O)C(C)O)NC(=O)C5CSC(=N5)C(=CC)NC(=O)C(C(C)O)NC(=O)c5csc(n5)C3(CC2)NC(=O)C(C)NC(=O)C(=C)NC(=O)C(C)NC(=O)C(C(C)CC)NC2C=Cc3c(C(C)O)cc(nc3C2O)C(=O)OC4C)n1)C(N)=O (stereo not given),Potency,[16],inactive
same,Potency,[17],inactive
same,outcome,[18],inactive
same,"activity change, negative = inhibition",[10]; at 57.5 µM (top of the series),-19.2% (inactive)
same,max response,[10]; [19],27.8%
same,max response,[10]; [20],5.44%
COc1cccc(Cn2c(=O)c(-c3ccccc3)nc3cnc(N4CCN(C)CC4)nc32)c1,Potency,[14],> 11.4 µM (inactive)
same,Potency,[2],inactive
same,Potency,[5],> 9.22 µM (inactive)
same,Potency,[6],> 46 µM (inactive)
same,Potency,[8],inactive
same,Potency,[15],inactive
same,Potency,[9],3.16 µM (active)
same,"activity change, negative = inhibition",[10]; at 57.5 µM (top of the series),-6.14% (inactive)
same,max response,[10]; [19],6.94%
same,max response,[10]; [20],-0.577%
same,Potency,[12],inactive
COc1ccccc1CNc1cc(-c2cccc(C#N)c2)ncn1,Potency,[14],> 11.4 µM (inactive)
same,"activity change, negative = inhibition",[1],-5.31% (inactive)
same,Potency,[2],3.98 µM (active)
same,"activity change, negative = inhibition",[3],17.8% (inactive)
same,"activity, negative = inhibition",[4],-0.867% (inactive)
same,Potency,[5],> 46 µM (inactive)
same,Potency,[6],> 46 µM (inactive)
same,Potency,[7],inactive
same,Potency,[8],inactive
same,Potency,[15],inactive
same,"activity change, negative = inhibition",[10]; at 57.5 µM (top of the series),3.16% (inactive)
same,max response,[10]; [19],4.01%
same,max response,[10]; [20],4.55%
same,Potency,[12],inactive
